Data reported in PubChem BioAssay AID1159580 (chemical genetic matrix, 2015).
“And” between values parts separate entries of the source, which are not always exact repeats. Equal entries are not always repeated. Among all 5,500 compounds or so, about 2,000 (36%) were called active. Roughly 18% stayed inconclusive and do not appear here. No stated cut-off is given here; in the data, active means normalized growth mostly below about 0.91 (no sharp cut-off); inconclusive means no clear call, values can overlap the other calls; inactive means mostly above about 0.92. The list shows a part of the results.

Experiment: chemical genetic growth profiling, strain panel (AID 1159580);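 further: tested at 20 µM; growth read once vehicle control cultures reached saturation at 30 °C; 1 = growth at the plate median or of vehicle wells; lower values mean less growth of the strain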
Settings: S. cerevisiae deletion strains, growth OD

Measured: normalized growth

CC(CCC(=O)O)[C@H]1CCC2C3C[C@H](O)[C@@H]4C[C@H](O)CC[C@]4(C)C3CC[C@@]21C (stereo partly specified)
inactive: locus YAL021C, strain ccr4, active compounds read low 0.977 | locus YAL026C, strain drs2, active compounds read low 1.01 | locus YAL030W, strain snc1, active compounds read low 0.984 | locus YBL061C, strain skt5, active compounds read low 0.989 | locus YBR009C, strain hhf1, active compounds read low 0.97 | locus YBR021W, strain FUR4, active compounds read low 1.01 | locus YBR023C, strain chs3, active compounds read low 0.982 | locus YBR171W, strain sec66, active compounds read low 0.996 | locus YBR229C, strain ROT2, active compounds read low 1.02 | locus YBR231C, strain swc5, active compounds read low 1.01 | locus YBR279W, strain paf1, active compounds read low 1 | locus YCL011C, strain gbp2, active compounds read low 0.97 | locus YCL016C, strain dcc1, active compounds read low 0.96 | locus YCL029C, strain bik1, active compounds read low 1.04 | locus YCL069W, strain vba3, active compounds read low 0.985 | locus YCR088W, strain abp1, active compounds read low 0.993 | locus YDL005C, strain med2, active compounds read low 0.973 | locus YDL035C, strain GPR1, active compounds read low 1.04 | locus YDL040C, strain nat1, active compounds read low 0.986 | locus YDL074C, strain BRE1, active compounds read low 1.04 | locus YDL101C, strain DUN1, active compounds read low 1.02 | locus YDL185W, strain tfp1, active compounds read low 1.03 | locus YDL192W, strain arf1, active compounds read low 1.04 | locus YDR001C, strain nth1, active compounds read low 0.976 | locus YDR069C, strain doa4, active compounds read low 0.983 | locus YDR101C, strain arx1, active compounds read low 1.04 | locus YDR137W, strain rgp1, active compounds read low 0.957 | locus YDR159W, strain sac3, active compounds read low 1.05 | locus YDR162C, strain NBP2, active compounds read low 1.01 | locus YDR195W, strain ref2 0.957 | locus YDR297W, strain sur2, active compounds read low 0.988 | locus YDR318W, strain mcm21, active compounds read low 1.02 | locus YDR334W, strain swr1, active compounds read low 0.99 | locus YDR335W, strain msn5, active compounds read low 0.979 | locus YDR388W, active compounds read low 1.02 | locus YDR392W, strain spt3, active compounds read low 0.88 | locus YDR502C, strain sam2, active compounds read low 1.04 | locus YEL003W, strain gim4, active compounds read low 1.01 | locus YEL037C, strain rad23, active compounds read low 0.985 | locus YEL061C, strain CIN8 (second series), active compounds read low 0.987 | locus YEL061C, strain CIN8, active compounds read low 1.02 | locus YER015W, strain faa2, active compounds read low 0.987 | locus YER016W, strain bim1, active compounds read low 0.981 | locus YER110C, active compounds read low 1.03 | locus YER111C, strain swi4, active compounds read low 0.974 | locus YER155C, strain BEM2 (second series), active compounds read low 1 | locus YER155C, strain BEM2, active compounds read low 1.02 | locus YER167W, strain BCK2, active compounds read low 1.04 | locus YFR010W, strain ubp6, active compounds read low 1.01 | locus YGL078C, strain dbp3, active compounds read low 1.02 | locus YGL086W, strain mad1, active compounds read low 1.04 | locus YGL167C, strain pmr1, active compounds read low 0.957 | locus YGL173C, strain kem1, active compounds read low 1 | locus YGL227W, strain vid30, active compounds read low 0.994 | locus YGL240W, strain doc1, active compounds read low 1.02 | locus YGL248W, strain PDE1, active compounds read low 1.02 | locus YGL253W, strain hxk2, active compounds read low 1.02 | locus YGR135W, strain pre9, active compounds read low 1.05 | locus YGR252W, strain gcn5, active compounds read low 1 | locus YHR013C, strain ard1, active compounds read low 0.935 | locus YHR027C, strain rpn1, active compounds read low 0.965 | locus YHR030C, strain SLT2, active compounds read low 1.02 and 1.06 | locus YHR079C, strain IRE1 (second series), active compounds read low 1.02 | locus YHR079C, strain IRE1, active compounds read low 1.04 | locus YHR094C, strain hxt1, active compounds read low 1.02 | locus YHR129C, strain ARP1, active compounds read low 1.03 | locus YHR142W, strain chs7, active compounds read low 0.958 | locus YHR200W, strain rpn10, active compounds read low 1.03 | locus YIL066C, strain RNR3, active compounds read low 1 | locus YIL073C, strain SPO22, active compounds read low 1.1 | locus YIL125W, strain kgd1, active compounds read low 1.03 | locus YIR030C, strain dcg1, active compounds read low 1.02 | locus YJL092W, strain hpr5, active compounds read low 0.99 | locus YJL095W, strain BCK1 (second series), active compounds read low 0.99 | locus YJL095W, strain BCK1, active compounds read low 1.08 and 1.04 | locus YJL115W, strain asf1, active compounds read low 0.977 | locus YJL129C, strain trk1, active compounds read low 0.979 | locus YJL134W, strain LCB3, active compounds read low 1.03 | locus YJL154C, strain vps35, active compounds read low 0.987 | locus YJL164C, strain tpk1, active compounds read low 0.95 | locus YJL166W, strain qcr8, active compounds read low 1 | locus YJL168C, strain set2, active compounds read low 1.03 | locus YJL187C, strain SWE1 (second series), active compounds read low 1.06 | locus YJL187C, strain SWE1, active compounds read low 0.993 | locus YJR043C, strain POL32, active compounds read low 1.04 | locus YJR066W, strain TOR1, active compounds read low 1 | locus YKL009W, strain mrt4, active compounds read low 0.994 | locus YKL068W, active compounds read low 1.01 | locus YKL085W, strain MDH1 (second series), active compounds read low 1.02 | locus YKL085W, strain MDH1, active compounds read low 1.02 | locus YKL160W, strain elf1, active compounds read low 0.948 | locus YKL190W, strain CNB1, active compounds read low 1.07 | locus YKR001C, strain vps1, active compounds read low 1.06 | locus YKR026C, strain gcn3, active compounds read low 0.996 | locus YKR091W, strain srl3, active compounds read low 0.973 | locus YLL001W, strain dnm1, active compounds read low 0.932 | locus YLL026W, active compounds read low 0.986 | locus YLL041C, strain sdh2, active compounds read low 0.984 | locus YLR027C, strain aat2, active compounds read low 1 | locus YLR039C, strain RIC1, active compounds read low 1.08 | locus YLR058C, strain SHM2, active compounds read low 1.02 | locus YLR102C, strain apc9, active compounds read low 1.03 | locus YLR113W, strain HOG1, active compounds read low 1.02 | locus YLR221C, strain rsa3, active compounds read low 1.03 | locus YLR258W, strain gsy2, active compounds read low 0.962 | locus YLR262C, strain YPT6 (second series), active compounds read low 0.984 | locus YLR262C, strain YPT6, active compounds read low 1.17 | locus YLR268W, strain sec22, active compounds read low 1.06 | locus YLR320W, strain mms22, active compounds read low 1.02 | locus YLR330W, strain CHS5, active compounds read low 1.06 | locus YLR342W, strain FKS1 (second series), active compounds read low 1.04 | locus YLR342W, strain FKS1, active compounds read low 0.989 | locus YLR357W, strain rsc2, active compounds read low 1 | locus YLR370C, strain arc18, active compounds read low 0.981 | locus YLR371W, strain rom2, active compounds read low 1.03 | locus YLR384C, strain iki3, active compounds read low 0.964 | locus YLR418C, strain cdc73, active compounds read low 1.05 | locus YML016C, strain PPZ1, active compounds read low 1.02 | locus YML032C, strain rad52, active compounds read low 1.01 | locus YML120C, strain ndi1, active compounds read low 0.96 | locus YML124C, strain tub3, active compounds read low 1.02 | locus YMR058W, strain fet3, active compounds read low 0.997 | locus YMR078C, strain ctf18, active compounds read low 1.03 | locus YMR125W, strain sto1, active compounds read low 0.978 | locus YMR129W, active compounds read low 1.02 | locus YMR205C, strain PFK2, active compounds read low 0.993 | locus YMR223W, strain ubp8, active compounds read low 1.03 | locus YMR231W, strain pep5, active compounds read low 0.993 | locus YMR263W, strain SAP30, active compounds read low 1.04 | locus YMR307W, strain GAS1, active compounds read low 1.1 | locus YNL067W, strain RPL9B, active compounds read low 1.09 | locus YNL071W, strain lat1, active compounds read low 0.991 | locus YNL183C, strain NPR1, active compounds read low 0.999 | locus YNL209W, strain ssb2, active compounds read low 0.978 | locus YNL233W, strain BNI4, active compounds read low 1.08 | locus YNL248C, strain rpa49, active compounds read low 1.03 | locus YNL250W, strain rad50, active compounds read low 1.03 | locus YNL271C, strain bni1, active compounds read low 1.02 | locus YNL298W, strain CLA4, active compounds read low 1 | locus YNL307C, strain MCK1, active compounds read low 1.03 | locus YNL322C, strain KRE1 (second series), active compounds read low 0.982 | locus YNR049C, strain mso1, active compounds read low 0.989 | locus YNR052C, strain pop2, active compounds read low 1.02 | locus YOL012C, strain htz1 0.914 | locus YOL147C, strain pex11, active compounds read low 1.03 | locus YOR001W, strain rrp6, active compounds read low 1.02 | locus YOR061W, strain CKA2, active compounds read low 1.02 | locus YOR069W, strain VPS5, active compounds read low 1.02 | locus YOR070C, strain gyp1, active compounds read low 1.01 | locus YOR080W, strain dia2, active compounds read low 0.995 | locus YOR083W, strain WHI5, active compounds read low 0.948 | locus YOR106W, strain vam3, active compounds read low 0.909 | locus YOR136W, strain idh2, active compounds read low 1.04 | locus YOR144C, strain elg1, active compounds read low 1.02 | locus YOR184W, strain ser1, active compounds read low 1.04 | locus YOR231W, strain MKK1, active compounds read low 1.07 | locus YOR265W, strain rbl2, active compounds read low 0.983 | locus YOR270C, strain vph1, active compounds read low 0.982 | locus YOR290C, strain snf2, active compounds read low 0.927 | locus YOR316C, strain cot1, active compounds read low 1.02 | locus YPL051W, strain arl3, active compounds read low 0.954 | locus YPL055C, strain LGE1, active compounds read low 1.06 | locus YPL078C, strain atp4, active compounds read low 0.936 | locus YPL106C, strain sse1, active compounds read low 0.978 | locus YPL240C, strain hsp82, active compounds read low 0.991 | locus YPL256C, strain CLN2, active compounds read low 1.04 | locus YPR119W, strain clb2, active compounds read low 1.02 | locus YPR141C, strain kar3, active compounds read low 1.03 | locus YPR163C, strain tif3, active compounds read low 1.03 | locus YPR167C, strain met16, active compounds read low 1.02 | strain wtn01, active compounds read low 1.05
